In PubChem BioAssay AID1063 (University of Pittsburgh Molecular Library Screening Center, 2008):
Where “and” joins values, the source holds several entries; their conditions need not be identical. Identical values can stand only once. Screen size: about 200,000 compounds; about 18,000 (9%) were called active. Cut-off read from the data, not from the text of the source: active = inhibition above about 50%; inactive = the rest. For the sample, actives were picked, then their nearest neighbours and some compounds at random. Some structures have more than one record in an assay (separate samples or runs), and their calls can disagree.

Assay: Leishmania major promastigote growth inhibition, primary screen (AID 1063);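 note: promastigotes grown with compound for 44 hours at 28 °C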
Conditions: Leishmania major promastigotes, resazurin fluorescence viability; at 10 µM; stronger effect = higher value

SMILES | inhibition
O=[N+]([O-])c1cc(C(F)(F)F)ccc1NN=C1CCCC1 | -5.08% (inactive)
CCOc1cc(/C=N/O)ccc1OCc1ccccc1F | -1.85% (inactive)
S=C(NCc1cccnc1)Nc1ccc(Cl)cc1Cl | 10.6% (inactive)
Cc1ccc(-c2csc3nnc(SCC(=O)NCc4ccco4)n23)cc1 | -1.56% (inactive)
CC(OC(=O)c1ccc2ccccc2n1)C(=O)c1ccccc1 (centres undefined) | -9.05% (inactive)
CN(C)c1ccc(/C=C/C(=O)c2ccc(C(C)(C)C)cc2)cc1[N+](=O)[O-] | 27.1% (inactive)
O=C(NCCOc1ccccc1)c1ccccc1 | -1.77% (inactive)
O=C(c1ccccc1)c1ccc2nc(N3CCCCC3)c3nncn3c2c1 | -0.8% (inactive)
O=S(=O)(/N=C(/Nc1ccccc1)c1ccccc1)c1cccs1 | 1.04% (inactive)
O=C(CN1CCCCC1)Nc1ccccc1Cl | -0.98% (inactive)
C=CCc1cccc2cc(C(=O)Nc3ccc(NC(C)=O)cc3)c(=O)oc12 | -6.83% (inactive)
Cc1ccc(C(C)(C)C)c(OCCCCN2CCCC2)c1 | 87.1% (active)
Oc1ccccc1N1CCN(C(=S)NCc2ccccc2)CC1 | -5.57% (inactive)
COc1ccc(C(=O)CSc2nc(C)cc(C)n2)cc1[N+](=O)[O-] | 16% (inactive)
COc1ccc(-c2csc(-c3cccs3)n2)cc1OC | 0.19% (inactive)
COc1ccc(CCN(C)C(=O)C2CCCN(Cc3ccc(OC)c(OC)c3)C2)cc1OC (centres undefined) | -6.68% (inactive) and 55.5% (active)
C=CCNCCCCOc1ccccc1 | 34.8% (inactive)
Cc1nc(N2CCN(c3ccccn3)CC2)c2c(C)c(C(=O)Nc3ccc(F)cc3)sc2n1 | 43.6% (inactive)
CC1(C)OC(=O)C(=CSc2ccc(C(C)(C)C)cc2)C(=O)O1 | -9.81% (inactive)
COc1ccc(NC(=O)COC(=O)c2ccncc2)c(OC)c1 | -3.38% (inactive)
Cn1c(=O)c2c(nc(CN3CCOCC3)n2Cc2ccccc2)n(C)c1=O | -4.56% (inactive)
O=C(CCCN1C(=O)/C(=C/c2ccco2)SC1=S)Nc1ccccc1 | 10.2% (inactive)
COc1ccc(CCNC(=O)C(=O)NCc2ccccc2C)cc1OC | -0.59% (inactive)
CCc1nnc(NC(=O)CCN(c2ccc(C)cc2)S(=O)(=O)c2ccccc2)s1 | 71.3% (active)
Cc1ccc(NC(=O)c2csc3c2CCCC3)cc1 | 12.4% (inactive)

SMILES | inhibition
O=C(COc1ccccc1F)NC1CC1 | -1.88% (inactive)
Cc1ccc(S(=O)(=O)c2ccc(Cl)cc2)cc1S(=O)(=O)NC(C(=O)O)C(C)C (centres undefined) | 50.9% (active)
Cc1nc(CN2CCN(C(=O)CCc3nnc(Cc4c[nH]c5ccccc45)o3)CC2)cs1 | 0.41% (inactive)
CCCCCc1ccc(-c2ccc(OCC)cc2)nc1 | -7.26% (inactive)
O=C(Nc1ccccc1)OCc1cn(-c2ccc(Cl)cc2)nn1 | -4.84% (inactive)
Cc1cc(C)cc(NC(=S)NCc2ccc(F)cc2)c1 | 16.7% (inactive)
O=C(NC1(C(F)(F)F)NC(=O)N(C2CCCCC2)C1=O)c1ccco1 (centres undefined) | -0.8% (inactive)
CC(=O)Nc1ccccc1OC(C)C(=O)N1CCC(C)CC1 (centres undefined) | -5.19% (inactive)
CC(C)N(C(=O)CSc1nc(COc2ccccc2)nc2ccccc12)C(C)C | 21.6% (inactive)
O=C1NC2(CCCCCC2)C(=O)N1CCS(=O)(=O)Oc1ccccc1 | -10.5% (inactive)
C=CCN1C2CCCC1CC(NC(=S)Nc1cccc(OC)c1)C2 (centres undefined) | 54.3% (active)
CCc1nnc(NC(=O)CCC(=O)O)s1 | -2.47% (inactive)
Cc1ccc(S(=O)(=O)Cc2cc(-c3ccc(Cl)cc3)no2)cc1 | -0.46% (inactive)
C=CCn1c(CNC(=O)c2ccco2)nnc1SCC(=O)c1ccc(OC)cc1 | -7.42% (inactive)
CCN(CCn1cccn1)C(=O)CC1C(=O)NCCN1Cc1cccc(OC)c1OC (centres undefined) | 5.31% (inactive)
COc1ccc(C(=O)N/N=c2\oc3ccccc3cc2C(N)=O)cc1 | 10.2% (inactive)
CCOc1ccc(C(CC(=O)O)n2cnnn2)cc1OC (centres undefined) | -5.12% (inactive)
COc1ccc(-c2cc3nc(C)c(CCC(=O)NC(C)CCc4ccco4)c(C)n3n2)c(OC)c1 (centres undefined) | 100% (active)
COCCN(CCOC)C(=S)Nc1ccccc1Cl | -4.19% (inactive)
Cc1cccc(-n2c(C)cc(/C=N/NC(N)=S)c2C)c1 | 79.6% (active)
COc1ccccc1NC(=O)C[n+]1ccccc1 | -3.72% (inactive)
O=C(Nc1ccc2oc(-c3ccccc3F)nc2c1)c1ccco1 | 9.45% (inactive)
CCOC(=O)C1=C(CN2CCCCCC2)NC(=O)NC1c1cccc([N+](=O)[O-])c1 (centres undefined) | 10.7% (inactive)
CC(Nc1ccccc1)c1cccnc1 (centres undefined) | 12.1% (inactive)
COCCCNC(=S)NCCNc1nc2cc(C)c(C)cc2cc1C#N | 19.8% (inactive)

SMILES | inhibition
Cc1cccc(NC(=S)Nc2ccc(Cl)c(Cl)c2)c1 | 33.5% (inactive)
Cc1ccc(Sc2ccncc2S(N)(=O)=O)cc1 | 84.9% (active)
CCN(CC)CCCNC(=O)c1cc(-c2cccc(Cl)c2)on1 | 87.4% (active)
CN(C)S(=O)(=O)c1cccc(NC(=O)COC(=O)C2(c3ccccc3F)CCCC2)c1 | 28.6% (inactive)
COc1ccc(-c2csc(Nc3ccc(O)cc3)n2)cc1 | 23% (inactive)
Cc1ccc(C2=Nc3c(ccc4ccccc34)C(c3ccncc3)=NN2)cc1 | 60% (active)
COC(=O)N/N=C/c1cn(CCCOc2ccc(C)cc2)c2ccccc12 | 55.6% (active)
COc1ccccc1CC(=O)Nc1ccc([N+](=O)[O-])cc1OC | -0.93% (inactive)
N#Cc1c(N)nc2c3c(sc(=N)c2c1N)NC(=O)CC3c1ccccc1Cl (centres undefined) | 75.7% (active)
S=c1[nH]ccn1-c1ccc(Cl)cc1 | -8.82% (inactive)
Cc1ccnc(SCC(N)=O)n1 | -7.56% (inactive)
O=C(Nc1ccccc1)Nc1nc2ccccc2s1 | -0.32% (inactive)
CCOC(=O)c1c(C)nc(-c2ccccc2)nc1NC(=O)C(C)C | 14.1% (inactive)
COC(=O)c1c(CCl)noc1C(=O)NC(C)C | 100% (active)
COc1ccc(OCc2n[nH]c(=S)n2N)cc1 | -7.89% (inactive)
CCOC(=O)N1CCN(C(=O)C2CCN(Cc3ccc(OC)cc3OC)CC2)CC1 | 53.4% (active)
CCC(C(=O)Nc1ccc(C(C)C)cc1)c1ccccc1 (centres undefined) | -1.77% (inactive)
O=C(O)c1ccccc1-c1ccccc1C(=O)Nc1nccs1 | -1.78% (inactive)
CCNS(=O)(=O)c1ccc(NC(=O)Nc2cccc(C(F)(F)F)c2)cc1 | 31.4% (inactive)
CC(Sc1nc2cc(Cl)ccc2s1)C(=O)Nc1ccc2c(c1)OCO2 (centres undefined) | 3.45% (inactive)
Cc1c(-c2ccccc2)n[nH]c1C(=O)N=Nc1c(O)[nH]c2ccccc12 | 4.35% (inactive)
CCOC(=O)CNC(=O)N1c2ccccc2Sc2ccccc21 | 3.23% (inactive)
COc1ccc(C2Nc3ccccc3C(=O)N2c2ccc(F)cc2)cc1Cn1nnc2ccccc21 (centres undefined) | 20.3% (inactive)
CCOC(=O)/C(C#N)=C/c1ccc(N2CCCCC2)cc1 | -8.77% (inactive)
O=C(Cc1c[nH]c2ccccc12)OCCOC(=O)Cc1c[nH]c2ccccc12 | 94.7% (active)

SMILES | inhibition
CCN(CC)CC1(O)CCN(C(=O)c2ccc(Cl)c(Cl)c2)CC1 | 99.6% (active)
O=C(O)/C=C/c1ccc(OCCCF)cc1 | -5.86% (inactive)
O=C(Nc1nc(-c2cccnc2)cs1)c1ccccc1F | -2.37% (inactive)
COc1cc(S(=O)(=O)N2CCOCC2)ccc1NC(=O)COc1ccc(N(C)S(=O)(=O)c2ccc(C)cc2)cc1 | 94% (active)
COc1cc(NC(=O)c2cccs2)ccc1NC(=O)c1ccccc1Cl | 0.19% (inactive)
O=C(COC(=O)Cn1cnc2ccccc2c1=O)NCc1ccccc1Cl | 1.11% (inactive)
O=C(O)Cc1sc(-c2ccccc2)nc1-c1cccs1 | -7.68% (inactive)
Cc1cccc(OCC(O)CN2CCN(CCN3C(=O)c4cccc5cccc(c45)C3=O)CC2)c1C (centres undefined) | 99.9% (active)
CCCCN(C(=O)c1ccc(OC(F)(F)F)cc1)c1c(N)n(CCC)c(=O)[nH]c1=O | -4.12% (inactive)
CC1=C/C(=N\OS(=O)(=O)c2ccccc2)C=CC1=O | 100% (active)
CCC(c1nnnn1Cc1ccco1)N(CCc1ccccc1)Cc1cc2cccc(C)c2[nH]c1=O (centres undefined) | 39.7% (inactive)
CC(C)n1c(=O)[nH]c2cc(C(=O)Nc3ccccc3)ccc21 | -2.18% (inactive)
Cc1cccc(N(CC(O)CN(C)C)S(=O)(=O)c2ccccc2)c1 (centres undefined) | 95.9% (active)
CC(=O)NC(NC(=S)Nc1c(C)n(C)n(-c2ccccc2)c1=O)C(Cl)(Cl)Cl (centres undefined) | -10.3% (inactive)
CN(C)S(=O)(=O)c1ccc2oc(SCC(=O)Nc3ccccc3F)nc2c1 | 2.57% (inactive)
CC(=O)Nc1ccc(S(=O)(=O)N2CCN(C3CCCCCCC3)CC2)cc1 | -3.65% (inactive)
O=C(c1cccc([N+](=O)[O-])c1)N1CCN(C(=O)c2ccco2)CC1 | 0.98% (inactive)
Cc1ccc2cc(C#N)c(NCCNC(=S)NCCCN3CCOCC3)nc2c1 | 1.99% (inactive)
CCc1c(C)nc2cc(C)[nH]n2c1=O | 65% (active)
Cc1ccccc1CSCCNC(=O)c1ccc(Cl)c(S(=O)(=O)N2CCOCC2)c1 | 25.1% (inactive)
CCOC(=O)c1cnc(-n2nc(C)cc2C)nc1-n1nc(C)cc1C | 33% (inactive)
CCOC(=O)Cc1cc(=O)[nH]c(=O)[nH]1 | -1.79% (inactive)
O=C(CCN1C(=O)c2ccccc2C1=O)NCCCn1ccnc1 | -10.1% (inactive)
OC(COCC1COc2ccccc2O1)CN1CCN(c2ccc(F)cc2)CC1 (centres undefined) | 12% (inactive)
